Results as given in PubChem BioAssay (EPA / NIEHS).
The source made the active and inactive calls. Rule for the calls: active = hit-call score of the fitted dose curve at least 0.9, where 1 is the maximum; inactive = score below 0.9.

Each compound was assayed on Cytochrome P450 7A1 (Homo sapiens) (UniProt P22680) (assay: LTEA_HepaRG_CYP7A1: Life Technologies and Expression Analysis (LTEA) Assay for Cytochrome P450 7A1 (CYP7A1) using HepaRG (AID 2283496)). Details: mRNA level, 48 h; actives raise or lower the signal.
Method: LTEA_HepaRG is a cell based, multiplexed-readout assay that uses HepaRG, a human liver cell line, with measurements taken at 48 hours after chemical dosing on a 96-well plate.LTEA_HepaRG_CYP7A1 is one of 102 assay component(s) measured in the LTEA HepaRG cell culture assay. It is a marker of NR mediated metabolism.Data from the assay component LTEA_HepaRG_CYP7A1 was analyzed into 1 endpoint. This assay endpoint, LTEA_HepaRG_CYP7A1, was analyzed with bidirectional fitting relative to DMSO as the negative control and baseline of activity. Using a type of inducible reporter, measures of mRNA induction for gain or loss-of-signal activity can be used to understand regulation of transcription factor activity. To generalize the intended target to other relatable targets, this assay endpoint is annotated to the cyp intended target family, where the subfamily is xenobiotic metabolism.
A total of 1060 chemcials from the ToxCast library were tested in eight-point concentration-response experiments. Cell culture and cytotoxicity assays were conducted at Thermo Fisher Scientific's Custom Services facility (Madison, WI). A single lot of human HepaRG cells (Thermo Fisher Scientific, Frederick, MD) was used for the cell culture experiments. 96-well format collagen type I coated plates of human HepaRG cells were prepared using established methods. Briefly, cryopreserved HepaRG cells were thawed, plated at a density of approximately 100,000 cells/well in HepaRG Thaw, Plate, and General Purpose media (HPRG770, Thermo Fisher Scientific), and incubated for 48 hours. 0.5% DMSO was selected as vehicle control to balance the requisite need of DMSO in HepaRG cultures to maintain differentiation (for example, baseline metabolism, proportions of hepatocytes vs. cholangiocytes), while enabling further hepatic receptor pathway activation (for example, PXR and CAR) in response to chemical exposure. 48 hours after plating, the culture medium was replaced with HepaRG Serum-Free Incudtion Media. Cells were exposed to each test chemical in duplicate and maintained in CO2 incubators for another 48 hours. Chemical plates were thawed to room temperature and 200x concentrations of treatment groups were prepared. 8-point conentration-reponse curves were made with the highest exposure at 100 uM, followed by half-log dilutions, all in 0.5% DMSO. Each test plate contained variouse controls, induction positive controls (1mM phenobarbital), cytotoxicity positive controls ([…] aflatoxin B1), vehicle controls (0.5% DMSO), and total lysis controls (0.5% DMSO). Cell morphology images were taken using an Essen IncuCyte FLR automated microscope, with six 96-well plates imaged in about 24 minutes. Images were captured and exported and JPEG files. Spent culture media was transfered to black-well plates for the LDH assay, and remaining media was sorted at -80 C for later use. Cells were treated with RLT buffer and frozen until shipped for gene expression analysis. Total RNA was isolated from the cell suspension in 75 uL of Buffer RLT (Qiagen, Germantown, MD 20874) by Quintiles/Expression Analysis (Durham, NC) using a custom isolation procedure. Total RNA from each plate well was transferred to a preamplification plate. Fluidigm's 96.96 Dynamic ArrayTM (Fluidigm, Amsterdam, the Netherlands) technology was used for gene expression analyses by quantitative reverse transcription polymerase chain reaction (qRT-PCR, performed by Quintiles/Expression Analysis, Durham, NC)89. Standard TaqManTM Assays (Applied Biosystems/ThermoFisher Scientific, Foster City, CA) were used to assess the expression of 93 genes selected based on their selectivity and sensitivity to important hepatic receptors known to be modulated by environmental chemicals; importance in human hepatocyte functionality; and hepatotoxicity. […]
With `c1ccc2ncccc2c1` the outcome was “inactive”. For `CCCCN1C(=O)[C@@H]([C@H](O)C2CCCCC2)NC(=O)C12CCN(Cc1ccc(Oc3ccc(C(=O)O)cc3)cc1)CC2`, the AC50 was 2.15 µM (active). With `Cn1cc[nH]c1=S` the outcome was “inactive”. For `O=C1CN(N=Cc2ccc([N+](=O)[O-])o2)C(=O)N1`, the AC50 was 22.2 µM (active). With `c1ccc2c(c1)-c1cccc3c1c-2cc1ccccc13` the AC50 was 15.6 µM (active). For `NC(=O)N(O)[C@@H]1COc2cc(OCc3ccccc3)ccc21`, the outcome was “inactive”. For `CCCC(CCC)C(=O)O`, the outcome was “inactive”. In the case of `Cc1ncc([C@@H](CCCCCCc2ccc3c(n2)NCCC3)CC(=O)O)cn1`, the outcome is reported as “inactive”. `CCCCCCCCCCCCCCO` was tested, and the outcome was “inactive”. In the case of `Cc1nc(-c2ccccn2)ncc1C(=O)Nn1cc(C)c2cc(F)ccc21`, the outcome is reported as “inactive”. In the case of `C[C@@H](Oc1ccc(CNC(=O)c2cccnc2Oc2ccc3c(c2)OCO3)c(F)c1)C(=O)O`, the outcome is reported as “inactive”. `CCOC(N)=O` was tested, and the outcome was “inactive”. For `O=S1(=O)CCCO1`, the outcome was “inactive”. In the case of `OCCNCCO`, the AC50 is reported as 50 µM (active). `NC(=O)NN=Cc1ccc([N+](=O)[O-])o1` was tested, and the AC50 was 13.6 µM (active). In the case of `C[C@]12C=CC(=O)C=C1CC[C@H]1[C@@H]3C[C@@H](O)[C@](O)(C(=O)CO)[C@@]3(C)C[C@H](O)[C@@]12F`, the outcome is reported as “inactive”. With `C=CCc1cc(S(=O)(=O)c2ccc(O)c(CC=C)c2)ccc1O` the AC50 was 83.1 µM (active). In the case of `NNC(=O)c1ccncc1`, the outcome is reported as “inactive”. For `CCCc1ccccc1`, the outcome was “inactive”. `CCCCCCCC/C=C\CCCCCCCC(=O)OC[C@@H](O)[C@H]1OC[C@H](O)[C@H]1O` was tested, and the outcome was “inactive”. For `c1ccc(C(O[C@@H]2CCCN(CCc3ccc4c(c3)OCO4)C2)c2ccccc2)cc1`, the AC50 was 83.6 µM (active). For `O=C(NO)C1(NS(=O)(=O)c2ccc(Oc3ccc(F)cc3)cc2)CCOCC1`, the outcome was “inactive”. For `O=C(O)c1cccc(C[C@@H]2COc3ccc(OCc4nc5cc(F)ccc5s4)cc3[C@@H]2O)c1`, the AC50 was 77.6 µM (active). With `CCCCOC(=O)c1ccccc1` the outcome was “inactive”. With `COCc1nnc(-c2ccc[n+]([O-])c2)n1-c1c(Cl)c(Cl)cc2[nH]c(=O)c(=O)[nH]c12` the outcome was “inactive”. `NC(=O)N1c2ccccc2C=Cc2ccccc21` was tested, and the outcome was “inactive”. With `CCOc1ccc2[nH]cc(C(=O)NCc3ccccc3)c(=O)c2n1` the outcome was “inactive”. `CC(=O)c1ccccc1` was tested, and the outcome was “inactive”. With `CCCCCOC(C)=O` the outcome was “inactive”. In the case of `CC(C)CCCCCCOC(=O)C1CCCCC1C(=O)OCCCCCCC(C)C` (stereo not given), the outcome is reported as “inactive”. In the case of `COc1cc2c(c(OC)c1OC)-c1ccc(OC)c(=O)cc1[C@@H](NC(C)=O)CC2`, the AC50 is reported as 0.095 µM (active). With `CCc1ccc(O)c(C(C)(C)C)c1` the outcome was “inactive”. In the case of `CCn1nc(C)c2c1C(=O)NCC(c1ccc(O)cc1)=N2`, the outcome is reported as “inactive”. In the case of `OCC(CO)(CO)CO`, the outcome is reported as “inactive”. With `Nc1ccn([C@@H]2O[C@H](CO)[C@@H](O)[C@@H]2O)c(=O)n1` the outcome was “inactive”. With `CC(C)CC(C)O` (stereo not given) the outcome was “inactive”. With `Cc1nccn1-c1ccc(Sc2cccc(C3(C(N)=O)CCOCC3)c2)cc1` the AC50 was 15.1 µM (active). For `CCCCCCOC(=O)CC(CC(=O)OCCCCCC)(OC(=O)CCC)C(=O)OCCCCCC`, the outcome was “inactive”. In the case of `OC(Cn1cncn1)(Cn1cncn1)c1ccc(F)cc1F`, the outcome is reported as “inactive”. In the case of `CNC(C)=O`, the outcome is reported as “inactive”.
